Source: PubChem (National Center for Advancing Translational Sciences (NCATS))
NS1 inh: inhibitors of influenza NS1 protein function; Potency, µM (titrated, usually from 46.1 µM), for inactives: top-dose activity, positive = more growth; actives 0.4% (n = 270,000); calls by dose curve; further: potency means the concentration at half of the fitted maximal effect; actives are rising curves; nearly all actives have a fitted effect of over 50% in size
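OD600 was taken as the measure of yeast growth restored by compound in an NS1-expressing S. cerevisiae strain. Cells had been washed out of glucose medium and diluted 1:100 into galactose -URA medium, pH 6.0.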
Shiga inhibitor: inhibitors of Shiga toxin in Vero cells. Vero cells, Shiga toxin protein synthesis inhibition reporter. inhibition, % at 38.7 µM. actives 9.2% (n = 290,000); in the data active means inhibition mostly above about 28%, no sharp cut-off; inactive means mostly below about 43%; further: 0% is about no effect
Pf growth 48h: inhibits P. falciparum growth in the first generation, 48 h | P. falciparum luciferase growth in erythrocytes, 48 h | Potency, µM (top dose mostly 28.7 µM), for inactives: at the highest dose activity change, negative = inhibition, usual class: inhibitors | actives 5.9% (n = 310,000) | AID 504832; further: potency means the concentration at half of the fitted maximal effect; on the % scale 0 is the no-effect control and ±100 the full control effect
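Growth was read as firefly luciferase luminescence after a 48 h, 37 C, 5% CO2 exposure of compounds to reporter-bearing P. falciparum cultures (0.1% parasitemia, 2% hematocrit final) in Albumax-supplemented RPMI 1640.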
Sm TGR inh: blocks Schistosoma mansoni thioredoxin glutathione reductase; AID 485364; Q962Y6; actives 3% (n = 360,000); purified TGR, DTNB reduction, TNB absorbance 405 nm; Potency, µM (series often up to 114 µM), without a hit: at the top dose activity change, negative = inhibition, usual class: inhibitors; further: potency means the concentration at half of the fitted maximal effect; on the % scale 0 is the no-effect control and ±100 the full control effect; nearly all actives have a fitted effect of over 60% in size
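TGR 20 nM + NADPH 100 uM (dispensed conc.), cpd preinc 15 min RT; start with NADPH (500 uM addition) then DTNB (15 mM addition). Kinetic TNB absorbance, 405 nm filter. Four-parameter Hill fit across titration.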
Pf growth 96h: inhibits malaria parasite growth, 96 h; P. falciparum luciferase reporter growth, 96 h; Potency, µM (top dose mostly 28.7 µM), for the others: at the highest dose activity change, negative = inhibition, most hits filed as inhibitors; actives 6.9% (n = 320,000); AID 504834; further: potency means the concentration at half of the fitted maximal effect; on the % scale 0 is the no-effect control and ±100 the full control effect
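Cell-based qHTS: luciferase-tagged P. falciparum in erythrocytes (2% hematocrit, 0.05% parasitemia final) incubated with compounds for 96 hours, 37 C, 5% CO2; luciferase detection reagent then added and luminescence measured.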
CHX counter: counter-screen hit for Shiga toxin inhibitors, cycloheximide. cell reporter, cycloheximide protein synthesis inhibition counterscreen. max response, %. actives 12% (n = 300,000); in the data active means max response mostly above about 13%, no sharp cut-off; inactive means mostly below about 14%; further: read at 38.3 µM for the half of the compounds with a filed dose; 0% is about no effect
Numbers without * were called inactive; ? = inconclusive; · = no result given. Sampled rows, rich in hits. Any-hit rate of the full collection: about 21%. Unless noted, the call rests on the fitted dose curve; in most records, active means well fitted curve in the direction sought with a large enough effect; inconclusive means small, poorly fitted or top-dose-only effect, or another doubt; inactive means no such curve, though single readings can be large; an effect the other way counts as inactive or inconclusive.

SMILES	NS1 inh	Shiga inhibitor	Pf growth 48h	Sm TGR inh	Pf growth 96h	CHX counter
Oc1ccc(Br)cc1C=Nc1cccn2cc(-c3ccccc3)nc12	·	81*	279%	-3%	?	35*
Cc1ccccc1NC(=O)C1(NC(=O)c2cccc(N3C(=O)CSC3c3ccccc3)c2)CCCCC1 (stereo not drawn)	8%	-16	12µM*	-1%	?	-1
CC(=O)Nc1ccc(C2=CC(=O)C[C@H](c3ccc(Cl)cc3)C2)cc1	·	·	?	-6%	?	·
Cc1ccc(/C=N/n2cnc3sc(-c4ccccc4)cc3c2=O)o1	-5%	47*	·	-6%	85%	24*
CC1(C)SC2c3ccccc3C(=O)N2[C@@H]1C(=O)O (stereo partly drawn)	1%	-3	6%	-1%	53%	11
Cn1c(CNC(=O)CNS(=O)(=O)c2ccc(Cl)cc2)cc(=O)n(C)c1=O	3%	27	17%	2%	19%	1
COc1cccc(CNC(=O)c2ccc3c(c2)sc2nc(-c4ccccc4)cn23)c1OC	·	·	·	-1%	·	·
CCOC(=O)c1c(S(=O)(=O)N2CCCCCC2)c(C)n(C)c1C	5%	-1	3%	-11%	?	-6
O=C(CCc1ccccc1)NCCc1csc(-c2cccc(F)c2)n1	·	·	·	3%	·	·
CC(C)CNC(=O)COc1cccc(C(=O)NCc2ccccc2)c1	-3%	-4	1%	0%	-5%	-2
CN(C)CCn1c(=N)n(CC(O)c2ccc(Cl)c(Cl)c2)c2ccccc21 (stereo not drawn)	-4%	-12	0.74µM*	2%	1%	-5
CC(C)CCNc1ncnc2c1nnn2Cc1ccccc1	4%	-4	-3%	-23%	10µM*	-2
CCOc1ncccc1C(=O)OCc1cccc([N+](=O)[O-])c1	·	-17	17%	8%	15%	6
O=C(/C=C/c1ccc(Br)cc1)c1ccco1	-41%	64*	13%	-32%	448%	29*
CCCSc1ccc([C@H]2N[C@@](C)(C(=O)OC)[C@H]3C(=O)N(C)C(=O)[C@@H]23)cc1OC	·	·	?	-22%	10%	·
O=C(Nc1ccc2c(c1)OCO2)c1ccc2nc[nH]c2c1	16%	68*	·	-12%	40%	52*
CCC(C)NC(=O)c1ccc2nc(Cc3ccccc3)oc2c1 (stereo not drawn)	·	·	·	0%	·	·
COc1cc(NC(=O)C2CCCO2)c(OC)cc1NC(=O)c1ccccc1 (stereo not drawn)	-8%	21	0%	-12%	?	2
CC(C)CN(C(=O)COC(=O)CCc1c[nH]c2ccccc12)c1c(N)n(Cc2ccccc2)c(=O)[nH]c1=O	·	·	?	0%	0%	·
CC(C)(C)C1CCC(OC(=O)C[N+]2(C)CCCCC2)CC1 (stereo not drawn)	·	22	12µM*	-4%	-1%	1
CN(C)S(=O)(=O)N(CC(=O)Nc1cccc(F)c1)c1ccccc1	15%	22	·	0%	-13%	1
O=C(CSc1nnc(-c2ccc3c(c2)OCCO3)o1)NC1CCCCC1	-5%	19	41%	5%	?	-2
COc1ccc(NC(=O)c2cc3c(=O)n(Cc4cccs4)ccc3nc2C)cc1	·	·	·	0%	·	·
CN(C)c1ccc(C(=O)NCC2CCCO2)cc1 (stereo not drawn)	6%	64*	269%	-4%	?	43*
Cc1ccc(NC(=O)CN(C)C(=O)c2cccc(Br)c2)cc1	7%	23	16%	-4%	48%	4
SMILES	NS1 inh	Shiga inhibitor	Pf growth 48h	Sm TGR inh	Pf growth 96h	CHX counter
CCn1cc([N+](=O)[O-])c(C(=O)N2N=C(c3ccc(OC)cc3OC)CC2c2ccccc2O)n1 (stereo not drawn)	11%	25	?	3%	10µM*	12
COc1ccc(C(=O)O/N=C(\N)c2ccccc2)cc1OC	-33%	91*	74%	12%	4%	44*
CC1/C(=N/O)CC(c2ccccc2)NC1c1ccccc1 (stereo not drawn)	3%	-12	·	-31%	?	-3
O=C(Cc1ccc(S(=O)(=O)N2CCOCC2)s1)N1CCN(S(=O)(=O)c2ccc(Cl)cc2)CC1	·	·	7.4µM*	-2%	4.7µM*	·
CC(C)(C)NC(=O)C(OC(=O)c1cccs1)c1ccc(F)cc1 (stereo not drawn)	·	-8	-4%	-8%	260%	9
CN(C)c1cccc(C(=O)OCc2cc(=O)oc3cc(O)ccc23)c1	-3%	49	12µM*	-4%	·	16*
COc1ccc(-c2csc(NC(=O)CCS(=O)(=O)c3ccccc3)n2)c(OC)c1	-5%	14	-25%	14µM*	?	2
Cc1cc(NCCc2ccc(Cl)cc2)n2ncnc2n1	0%	-16	-6%	42%	21%	11
O=C(O)C1Cc2ccccc2CN1C(=O)c1ccco1 (stereo not drawn)	8%	·	-9%	?	1%	12*
COc1ccc(N2C(=O)C(Cl)=C(N3CCCC3)C2=O)cc1	-5%	-2	-7%	-12%	37%	17
Cc1nc2ccc(S(=O)(=O)N(C)CC(=O)Nc3ccccc3F)cc2s1	·	-4	?	11%	0%	-1
O=C(NCc1ccccc1)C(=O)NCC(c1ccco1)N1CCOCC1 (stereo not drawn)	3%	-13	0%	7%	42%	-3
CCn1cc([N+](=O)[O-])c(C(=O)N2CCCC2)n1	3%	-12	20%	-32%	·	-2
Cc1cc(C)cc(OCCSc2nc3ccc(NC(=O)c4ccc5c(c4)OCO5)cc3s2)c1	·	·	·	-5%	·	·
COc1ccc(CN(CCN(C)C)c2ncccn2)cc1	·	·	-12%	·	?	·
Cc1ccc(S(=O)(=O)N2CCC(=O)N(C(COCc3cccc(C)c3)Cc3ccccc3)CC2)cc1 (stereo not drawn)	6%	33	?	-12%	9.3µM*	-1
Cc1cc(C)n(-c2ccc(C(=O)N3CCN(S(=O)(=O)c4ccc(C(C)C)cc4)CC3)cc2)n1	·	·	12µM*	-6%	?	·
CCOCC(=O)Nc1ccc(S(=O)(=O)N2CCC(c3nc4ccccc4[nH]3)CC2)cc1	·	·	10µM*	-3%	?	·
O=C(NCCc1ccccc1)C(c1ccccc1F)N(C(=O)c1csnn1)C1CC1 (stereo not drawn)	-6%	-3	-10%	-4%	?	-3
Cc1ccc2[nH]c(CSc3nnc(NC(=O)COc4ccccc4F)s3)cc(=O)c2c1	·	·	·	-2%	·	·
COc1ccc(C2=NS(=O)(=O)N(C)C(C(=O)NC3CCCCC3)=C2)cc1OC	-1%	6	5%	-11%	-8%	-2
CC1=N/C(=C/c2ccco2)C(=O)O1	·	-19	5%	28µM*	14%	-4
CCCCN(Cc1cc2cc(OC)ccc2[nH]c1=O)S(=O)(=O)c1ccc(C)cc1	16%	-1	?	-28%	7%	-2
O=C(Nc1ccc2oc(=O)ccc2c1)c1ccc(-c2ccc(Cl)cc2)o1	1%	4	-17%	-21%	?	-2
CC(C)C1C(=O)Nc2ccc(S(=O)(=O)NCCc3ccc(Cl)cc3)cc21 (stereo not drawn)	·	·	·	13%	·	·
Cc1ccc2[nH]c3c(c2c1)CNCC3	4%	1	34%	-3%	-9%	-6
COC(=O)c1ccc(C(=O)OC)c(NC(=O)c2ccc(-c3ccccc3)s2)c1	·	·	·	-1%	·	·
